Source: PubChem BioAssay (Tox21)
Results filed as inconclusive are left out. Active and inactive are the calls of the source. Unless noted, calls follow the shape of the dose curve; as a rule, active = well fitted curve in the direction sought with a large enough effect in the repeat runs; inconclusive = weak or mixed curves; inactive = no such curve, though single readings can be large; an effect the other way counts as inactive or inconclusive.

Columns and labels:
[1] = qHTS assay to identify small molecule agonists of the peroxisome proliferator-activated receptor delta (PPARd) signaling pathway - cell viability counter screen (AID 743211); also: nearly all actives have a fitted effect of over 55% in size
In short: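 PPARd-bla HEK293H cells (3000/well) were pre-incubated 5 h at 37 C, then exposed to compound for 17 h at 37 C. After 2 h with LiveBLAzer substrate, CellTiter-Glo was added to the same wells; luminescence read after 30 min at room temperature.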

[2] = qHTS assay to identify small molecule antagonists of the peroxisome proliferator-activated receptor delta (PPARd) signaling pathway - cell viability counter screen (AID 743213); also: nearly all actives have a fitted effect of over 50% in size
In short: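 Viability counter-screen, qHTS format: PPARd-bla HEK293H, L165041 300 nM final, 17 h compound exposure at 37 C, CellTiter-Glo luminescence after 30 min RT.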

[3] = qHTS assay to identify small molecule agonists of the farnesoid-X-receptor (FXR) signaling pathway - cell viability counter screen (AID 743218); also: nearly all actives have a fitted effect of over 45% in size
In short: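 Luminescence from CellTiter-Glo, read after 30 min at RT, reports viability of GeneBLAzer FXR-UAS-bla HEK 293T cells treated 16 h with compounds in the wells used for the beta-lactamase reporter.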

[4] = qHTS assay to identify small molecule antagonists of the farnesoid-X-receptor (FXR) signaling pathway - cell viability counter screen (AID 743221; active = well fitted cell-killing curve with a large enough effect in the repeat runs, not every such curve was filed as active; also: nearly all actives have a fitted effect of over 50% in size)
In short: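 GeneBLAzer FXR-UAS-bla HEK 293T cells, compound plus chenodeoxycholic acid (50 uM final), 16 h at 37 C. CellTiter-Glo added to the same wells after the beta-lactamase read; luminescence read after 30 min at room temperature as viability.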

[5] = biological target: Vitamin D3 receptor (Homo sapiens) (UniProt P11473); assay: qHTS assay to identify small molecule antagonists of the vitamin D receptor (VDR) signaling pathway (AID 743223; active = well fitted inhibition curve with a large enough effect in the signal ratio in the repeat runs, not every such curve was filed as active; the % refers to the signal ratio)
Sequence of Vitamin D3 receptor (Homo sapiens) (P11473 whole entry, looked up): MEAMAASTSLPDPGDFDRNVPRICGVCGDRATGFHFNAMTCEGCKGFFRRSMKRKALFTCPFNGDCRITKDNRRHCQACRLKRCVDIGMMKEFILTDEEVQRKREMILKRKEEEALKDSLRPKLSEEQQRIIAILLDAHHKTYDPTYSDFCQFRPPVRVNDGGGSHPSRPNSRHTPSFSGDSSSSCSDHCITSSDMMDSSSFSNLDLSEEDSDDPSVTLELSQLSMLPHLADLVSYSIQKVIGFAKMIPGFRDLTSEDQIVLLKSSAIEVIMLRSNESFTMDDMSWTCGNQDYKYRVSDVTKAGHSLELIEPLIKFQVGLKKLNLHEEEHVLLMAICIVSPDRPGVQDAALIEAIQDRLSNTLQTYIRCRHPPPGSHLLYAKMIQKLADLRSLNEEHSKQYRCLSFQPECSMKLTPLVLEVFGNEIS
In short: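 VDR-bla cells were treated with compound plus 3 nM final 1alpha,25-dihydroxyvitamin D3 for 16 h at 37C. Beta-lactamase reporter read by B/G FRET substrate fluorescence after 2 h at room temperature. qHTS format.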

[6] = qHTS assay to identify small molecule agonists of the vitamin D receptor (VDR) signaling pathway - cell viability counter screen (AID 743224); also: series mostly up to about 63 µM; nearly all actives have a fitted effect of over 50% in size
In short: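 Cytotoxicity counter screen: VDR-bla cells, 16 h compound exposure at 37C, 5% CO2; CellTiter-Glo luminescence, 30 min RT, same wells as bla read.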

[7] = qHTS assay to identify small molecule antagonists of the vitamin D receptor (VDR) signaling pathway - cell viability counter screen (AID 743225); also: nearly all actives have a fitted effect of over 50% in size
In short: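 VDR-UAS-bla HEK 293T cells were plated and incubated 4 h at 37C, then dosed with compound plus 3 nM (final) 1-alpha,25-dihydroxyvitamin D3 for 16 h. After the 2 h beta-lactamase read, viability in the same wells was read as CellTiter-Glo luminescence after 30 min at room temperature.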

[8] = qHTS assay to identify small molecule agonists of the NFkB signaling pathway (AID 1159509; active = well fitted curve in the direction sought with a large enough effect in the signal ratio in the repeat runs, not every such curve was filed as active; the % refers to the signal ratio; also: series mostly up to about 61 µM)
In short: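 Pathway activation was measured in ME-180 cells stably expressing beta-lactamase under NF-kB response element control. Substrate cleavage was read as the 460/530 nm emission shift after 5 hr compound incubation.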

[9] = qHTS assay to identify small molecule agonists of the NFkB signaling pathway - cell viability counter screen (AID 1159515; calls by dose curve; also: series mostly up to about 61 µM; nearly all actives have a fitted effect of over 55% in size)
In short: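 ME-180 NFkB-bla cells, 2,000/well; overnight attach; compound 5 hr, 37 C/5% CO2; LiveBLAzer substrate 1.5 hr RT; then CellTiter-Glo in same wells, 30 min RT, luminescence read.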

[10] = qHTS assay to identify small molecule agonists of the endoplasmic reticulum stress response signaling pathway (AID 1159516; active = well fitted activation curve with a large enough effect in the signal ratio in the repeat runs, not every such curve was filed as active; the % refers to the signal ratio)
In short: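 HeLa ESRE-bla reporter line; cpd 5 h, 37 C/5% CO2; LiveBLAzer B/G FRET substrate 2 h RT; ex 405, em 460/530 nm.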

[11] = qHTS assay to identify small molecule agonists of the endoplasmic reticulum stress response signaling pathway - cell viability counter screen (AID 1159517; calls by dose curve)
In short: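 Cpd-treated ESRE-bla HeLa (5 hr, 37 C) → LiveBLAzer 2 hr RT → CellTiter-Glo 30 min RT → luminescence.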

[12] = qHTS assay to identify small molecule antagonists of the retinoid-related orphan receptor gamma (ROR-gamma) signaling pathway - cell viability counter screen (AID 1159520); also: nearly all actives have a fitted effect of over 50% in size
In short: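 Tet-on ROR gamma CHO cells (1,000/well) were plated 4 hr, given compounds in DMSO for 2 hr at 37 C, then induced with 1 uM final doxycycline for 16 hr. Viability was read as ATP by CellTiter-Glo luminescence after 30 min.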

[13] = qHTS assay to identify small molecule agonists of the AP-1 signaling pathway - cell viability counter screen (AID 1159525; calls by dose curve; also: nearly all actives have a fitted effect of over 55% in size)
In short: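 Each titration point was normalised to DMSO and tetra n-octyl ammonium bromide controls. The read was Cell Titer Glo luminescence after 30 min at RT, following 5 h compound exposure of ME-180 AP-1-bla cells at 37 °C.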

[14] = qHTS assay to identify small molecule agonists of the AP-1 signaling pathway (AID 1159526; calls by dose curve)
[15] = biological target: Peroxisome proliferator-activated receptor delta (Homo sapiens) (UniProt Q03181); assay: qHTS assay to identify small molecule agonists of the peroxisome proliferator-activated receptor delta (PPARd) signaling pathway (AID 743212; calls by dose curve)
Sequence of Peroxisome proliferator-activated receptor delta (Homo sapiens) (Q03181 whole entry, looked up): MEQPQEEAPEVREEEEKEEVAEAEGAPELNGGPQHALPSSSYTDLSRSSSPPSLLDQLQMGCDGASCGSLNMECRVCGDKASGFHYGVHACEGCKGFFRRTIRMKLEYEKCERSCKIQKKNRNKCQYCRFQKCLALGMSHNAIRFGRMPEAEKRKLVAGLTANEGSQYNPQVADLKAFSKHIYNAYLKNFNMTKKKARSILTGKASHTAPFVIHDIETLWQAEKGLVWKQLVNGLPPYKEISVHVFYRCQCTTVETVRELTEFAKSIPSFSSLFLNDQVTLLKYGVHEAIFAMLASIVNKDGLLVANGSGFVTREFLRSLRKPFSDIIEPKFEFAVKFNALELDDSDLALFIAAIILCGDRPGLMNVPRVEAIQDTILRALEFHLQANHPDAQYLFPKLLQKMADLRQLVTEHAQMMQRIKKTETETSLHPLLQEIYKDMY
In short: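 Cells expressing a UAS-driven beta-lactamase reporter (PPARd-bla HEK293H) were given test compounds after a 5 h settle and kept at 37 C. Reporter activity was then measured as FRET fluorescence using LiveBLAzer B/G substrate.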

[16] = biological target: Peroxisome proliferator-activated receptor delta (Homo sapiens) (UniProt Q03181); assay: qHTS assay to identify small molecule antagonists of the peroxisome proliferator-activated receptor delta (PPARd) signaling pathway (AID 743215; active = well fitted inhibition curve with a large enough effect in the signal ratio in the repeat runs, not every such curve was filed as active; the % refers to the signal ratio;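 also: cells stimulated with agonist L165041 at 300 nM final during compound exposure; series mostly up to about 62 µM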)
In short: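 HEK293H GeneBLAzer PPARd UAS-bla reporter cells; cpd + L165041 300 nM final, 17 h 37 C; LiveBLAzer B/G FRET substrate 2 h RT; fluorescence intensity read-out. Antagonist mode.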

[17] = biological target: Vitamin D3 receptor (Homo sapiens) (UniProt P11473); assay: qHTS assay to identify small molecule agonists of the vitamin D receptor (VDR) signaling pathway (AID 743222; calls by dose curve)
In short: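 Beta-lactamase reporter readout (LiveBLAzer B/G FRET, 2 h RT) in VDR-bla cells after 16 h compound treatment at 37C, 5% CO2; cells pre-incubated 4 h before pin transfer of DMSO solutions.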

[18] = biological target: Nuclear receptor ROR-gamma (Homo sapiens) (UniProt P51449); assay: qHTS assay to identify small molecule antagonists of the retinoid-related orphan receptor gamma (ROR-gamma) signaling pathway (AID 1159521)
In short: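 Tet-on ROR-gamma CHO cells with ROR response element-luciferase reporter; compounds added 2 hr before 1 uM doxycycline induction, then 16 hr at 37 C. Antagonism scored as decreased ONE-Glo luminescence.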

[19] = biological target: Bile acid receptor (Homo sapiens) (UniProt Q96RI1); assay: qHTS assay to identify small molecule antagonists of the farnesoid-X-receptor (FXR) signaling pathway (AID 743217; active = well fitted inhibition curve with a large enough effect in the signal ratio in the repeat runs, not every such curve was filed as active; the % refers to the signal ratio)
Sequence of Bile acid receptor (Homo sapiens) (Q96RI1 whole entry, looked up): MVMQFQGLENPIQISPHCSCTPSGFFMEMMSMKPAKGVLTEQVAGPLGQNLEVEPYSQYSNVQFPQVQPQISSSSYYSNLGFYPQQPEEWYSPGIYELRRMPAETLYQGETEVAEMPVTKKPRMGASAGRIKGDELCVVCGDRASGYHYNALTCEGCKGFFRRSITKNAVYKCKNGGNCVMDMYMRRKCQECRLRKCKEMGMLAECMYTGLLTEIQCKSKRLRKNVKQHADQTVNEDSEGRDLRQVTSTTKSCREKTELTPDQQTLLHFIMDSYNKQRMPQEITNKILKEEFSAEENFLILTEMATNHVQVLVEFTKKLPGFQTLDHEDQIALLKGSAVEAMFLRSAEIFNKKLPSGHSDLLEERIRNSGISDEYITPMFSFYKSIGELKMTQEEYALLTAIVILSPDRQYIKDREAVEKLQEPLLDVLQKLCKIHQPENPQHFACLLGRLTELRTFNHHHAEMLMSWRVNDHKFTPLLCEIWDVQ
In short: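 Read-out: beta-lactamase FRET fluorescence (LiveBLAzer B/G substrate, 2 h, room temperature) in GeneBLAzer FXR-UAS-bla HEK 293T cells. Compounds were co-dosed with 50 uM chenodeoxycholic acid (final) and incubated 16 h at 37 °C.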

[20] = biological target: Bile acid receptor (Homo sapiens) (UniProt Q96RI1); assay: qHTS assay to identify small molecule agonists of the farnesoid-X-receptor (FXR) signaling pathway (AID 743220; active = well fitted activation curve with a large enough effect in the signal ratio in the repeat runs, not every such curve was filed as active; the % refers to the signal ratio)
In short: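 FXR-UAS-bla HEK 293T cells carrying a UAS-driven beta-lactamase reporter were plated for 5 h at 37C/5% CO2, then exposed to DMSO-dissolved Tox21 10K compounds for 16 h at 37C. A LiveBLAzer B/G FRET substrate was loaded for 2 h at room temperature before fluorescence reading.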

Measured: Potency

CCOC(=O)c1ncn2c1CN(C)C(=O)c1cc(F)ccc1-2
not listed: [15] | [16] | [17] | [18] | [19] | [20]
inactive: all other assays above

CC1COc2ccccc2N1 (configuration not stated)
not listed: [4] | [5] | [11] | [19] | [20]
inactive: all other assays above

COc1cc2c(cc1OC)C(=O)CC2
not listed: [18] | [19] | [20]
inactive: all other assays above

CCCCCCCCSCC
not listed: [4] | [5] | [6] | [7] | [18] | [19] | [20]
inactive: all other assays above

CN1C(C)(C)CCCC1(C)C
not listed: [5] | [11] | [18]
inactive: all other assays above

CCCCCCCCC(=O)Cl
not listed: [5] | [11]
inactive: all other assays above

O=S(=O)(O)c1ccc2cc(O)c(S(=O)(=O)O)cc2c1
not listed: [3] | [5] | [6] | [11] | [19] | [20]
inactive: all other assays above

Cc1cccc(C)c1NC(=O)c1ccccc1C(=O)O
not listed: [5] | [10] | [15] | [16] | [19] | [20]
inactive: all other assays above

C[C@@H]1O[C@@H](O[C@@H]2[C@@H](O)[C@H](OCCc3ccc(O)c(O)c3)O[C@H](CO[C@@H]3O[C@H](CO)[C@@H](O)[C@H](O)[C@H]3O)[C@H]2OC(=O)/C=C/c2ccc(O)c(O)c2)[C@H](O)[C@H](O)[C@H]1O
not listed: [2] | [10] | [18] | [19] | [20]
inactive: all other assays above

CC(C)(C)NC(N)=O
not listed: [3] | [10] | [17] | [18] | [19] | [20]
inactive: all other assays above

CO[C@@H]1[C@@H](OC(N)=O)[C@@H](O)[C@H](Oc2ccc3c(O)c(NC(=O)c4ccc(O)c(CC=C(C)C)c4)c(=O)oc3c2C)OC1(C)C
not listed: [8]
inactive: all other assays above

CC(C)(C)c1nnc(NS(=O)(=O)c2ccc(N)cc2)s1
not listed: [3] | [4] | [5] | [10] | [19] | [20]
inactive: all other assays above

O=C(O)c1cc(Cl)cc([N+](=O)[O-])c1Cl
not listed: [4] | [7] | [10] | [15] | [16]
inactive: all other assays above

CC(C)C(=O)OCc1cccc(OC(=O)[C@@H]2N3C(=O)[C@@H](NC(=O)Cc4ccccc4)[C@H]3SC2(C)C)c1
not listed: [4] | [6] | [11] | [18] | [19] | [20]
inactive: all other assays above

CC(S)C(=O)NCC(=O)O (configuration not stated)
not listed: [6] | [10] | [15] | [16] | [19] | [20]
inactive: all other assays above
